This is a sample that favours compounds with a hit; in the whole collection about 1.2% have one here.
LmPK inh – blocks Leishmania mexicana pyruvate kinase activity. Potency, µM (series often up to 57.5 µM), without a hit: top-dose activity change, negative = inhibition, most hits filed as inhibitors. purified LmPK, Kinase-Glo ATP luminescence, 1 h. Q27686. 0.37% of 290,000 active; further: potency means the concentration at half of the fitted maximal effect; on the % scale 0 is the no-effect control and ±100 the full control effect
Target sequence (Q27686 whole entry, looked up): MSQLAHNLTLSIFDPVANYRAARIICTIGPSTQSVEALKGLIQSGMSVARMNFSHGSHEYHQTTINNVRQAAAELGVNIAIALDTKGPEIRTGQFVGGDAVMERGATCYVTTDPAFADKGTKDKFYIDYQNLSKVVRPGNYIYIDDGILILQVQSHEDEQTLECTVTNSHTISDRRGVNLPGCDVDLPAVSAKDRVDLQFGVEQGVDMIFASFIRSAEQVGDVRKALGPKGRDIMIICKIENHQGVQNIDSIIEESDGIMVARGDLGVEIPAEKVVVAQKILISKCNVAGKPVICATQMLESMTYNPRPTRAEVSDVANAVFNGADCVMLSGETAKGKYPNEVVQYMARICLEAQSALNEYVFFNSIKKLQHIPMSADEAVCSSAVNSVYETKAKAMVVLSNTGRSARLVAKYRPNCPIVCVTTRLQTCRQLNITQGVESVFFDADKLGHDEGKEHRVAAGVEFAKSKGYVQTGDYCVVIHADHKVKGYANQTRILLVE
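Kinase-Glo luminescence read after 1 h RT reaction of 0.1 nM LmPK with 0.5 mM PEP and 0.1 mM ADP. Activity scaled between uninhibited and enzyme-free controls.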
Giardia FBPA inh – Giardia lamblia aldolase inhibition; AID 2451; 0.71% of 290,000 active; A8B2U2; Potency, µM (titrated, usually from 59.6 µM), for the others: top-dose activity, negative = inhibition, most hits filed as inhibitors; purified Giardia FBPA; further: potency means the concentration at half of the fitted maximal effect; on the % scale 0 is the no-effect control and ±100 the full control effect; nearly all actives have a fitted effect of over 55% in size
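40 nM FBPA preincubated 10 min at RT with compound (up to 57.5 uM final), then substrate plus GAPDH/TPI/NAD/arsenate coupling and diaphorase/resazurin added. Fluorescence read after 20 min at RT, 525/598 nm.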
Tb PYK inh – T. brucei pyruvate kinase inhibition; TbPYK enzyme, Kinase-Glo Plus ATP luminescence, 45 min; Potency, µM (doses to about 76.8 µM), inactives show top-dose activity, negative = inhibition, most hits filed as inhibitors; 0.12% of 410,000 active; Q57TT1; further: potency means the concentration at half of the fitted maximal effect; on the % scale 0 is the no-effect control and ±100 the full control effect; nearly all actives have a fitted effect of over 50% in size
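Readout: single end-point luminescence (Kinase-Glo Plus, 10 min). Reaction conditions were TbPYK/substrate plus 130 uM ADP, 45 min at RT, pH 7.2 TEA buffer. No-enzyme wells served as controls, and data were normalized before concentration-response fitting.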
NS1 function inh – influenza NS1 inhibition | 0.4% of 270,000 active | Potency, µM (doses to about 46.1 µM), for the others: at the top dose activity, positive = more growth; calls by dose curve; further: potency means the concentration at half of the fitted maximal effect; actives are rising curves; nearly all actives have a fitted effect of over 50% in size
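Compounds were scored for reversing the slow growth caused by influenza A NS1 in S. cerevisiae, measured by optical density at 600 nm. Assay medium contained 2% galactose at pH 6.0; NS1-free yeast of the same strain were the positive control.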
AMA1 RON2 block – AMA1-RON2 (P. falciparum) interaction inhibition | AlphaScreen AMA1-biotinylated RON2 peptide binding | Potency, µM (titrated, usually from 58.2 µM), for the others: top-dose activity change, negative = inhibition, actives largely listed as inhibitors | 0.2% of 360,000 active;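 further: potency means the concentration at half of the fitted maximal effect; 0% = vehicle wells and -100% = peptide control; nearly all actives have a fitted effect of over 45% in size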
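AMA1 (3D7) with his tag at 25 nM final met compounds first, then biotinylated RON2 peptide at 25 nM; detection used donor plus acceptor beads, 10 µg/mL apiece, read by AlphaScreen after 30 min at room temperature.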
Flu NS1 inh – validation of influenza NS1 protein function inhibitors. shares compounds with NS1 function inh. influenza NS1 function cell assay, 15-point titration. activity change, negative = inhibition, % at 32.9 µM. 1,400 tested, under 10 active. AID 492980; calls by dose curve; further: 0% is about no effect
PR8 titer – reduces influenza A/PR/8/34 replication in MDCK cells; shares compounds with NS1 function inh; MDCK infected influenza A/PR/8/34, virus titer TCID50; hits give low values; virus titer (log TCID50), log10 TCID50 at 5 µM; 30% of 95 active; call rule not given here
Starred values were filed as active, the others as inactive; [ ] = remark or other dose. Unless noted, the call rests on the fitted dose curve; in most records, active means well fitted curve in the direction sought with a large enough effect; inconclusive means small, poorly fitted or top-dose-only effect, or another doubt; inactive means no such curve, though single readings can be large; an effect the other way counts as inactive or inconclusive.

Results for CCCCNC(=O)CN(c1cc(C(F)(F)F)ccc1Cl)S(C)(=O)=O ?
LmPK inh: 1%; Giardia FBPA inh: 0%; Tb PYK inh: -7%; NS1 function inh: 1µM*; AMA1 RON2 block: -9%[2.32 µM]; Flu NS1 inh: -4; PR8 titer: 8

Results for CCC1CCCCN1CCCNC(=O)CN1C(=O)CSc2ccc(S(=O)(=O)N3CCC(C)CC3)cc21 (stereo unspecified) ?
LmPK inh: 2%; Giardia FBPA inh: 3%; Tb PYK inh: 2%; NS1 function inh: 1.8µM*; AMA1 RON2 block: 0%; Flu NS1 inh: -5

Results for Cc1onc(-c2ccccc2)c1C(=O)Nc1nnc(N(C)Cc2ccccc2)s1 ?
LmPK inh: 0%; Giardia FBPA inh: 1%; Tb PYK inh: -7%; NS1 function inh: 7.9µM*; AMA1 RON2 block: 28%; Flu NS1 inh: 13

Results for COc1ccc(/C=N/NS(=O)(=O)c2ccc(C)cc2)cc1OC(=O)c1ccccc1 ?
LmPK inh: 3%; Giardia FBPA inh: -11%; Tb PYK inh: 7%; NS1 function inh: 7%; AMA1 RON2 block: -16%

What do the screens show for `Cc1cc(OCC(=O)NC(Cc2ccc(Cl)cc2)C(=O)O)c2c(C)c(C)c(=O)oc2c1` (stereo unspecified)?
LmPK inh: -2%; Giardia FBPA inh: 18%; Tb PYK inh: -18%; NS1 function inh: 7.9µM*; AMA1 RON2 block: 0%; Flu NS1 inh: inconclusive; PR8 titer: 8

Results for COc1cccc2c1C(=O)C=C(C)C2=O ?
LmPK inh: -2%; Giardia FBPA inh: inconclusive; Tb PYK inh: -10%; NS1 function inh: -32%; AMA1 RON2 block: 5%

How did CC1Cc2ccccc2N1C(=O)CSc1nnc(-c2ccccc2)c(-c2ccccc2)n1 (stereo unspecified) do in these assays?
LmPK inh: 4%; Giardia FBPA inh: -3%; Tb PYK inh: -3%; NS1 function inh: inconclusive; AMA1 RON2 block: -20%; Flu NS1 inh: -1

Results for O=C(Nc1cccc(F)c1)C1CCN(S(=O)(=O)c2ccc3[nH]c4c(c3c2)CCCCC4)CC1 ?
Tb PYK inh: 2%[15.4 µM]

How did Cn1c(Cl)nc2ccccc21 do in these assays?
LmPK inh: -3%; Giardia FBPA inh: 1%; Tb PYK inh: 1%; NS1 function inh: 8%; AMA1 RON2 block: 1%

How did COc1cc(CN2CCN(C(=O)c3cccc4ccccc34)CC2)cc(OC)c1OC do in these assays?
LmPK inh: 5%; Giardia FBPA inh: inconclusive; Tb PYK inh: 4%; NS1 function inh: 0%; AMA1 RON2 block: -24%

What do the screens show for `O=C(Nc1ccc(Cl)c(S(=O)(=O)N2CCOCC2)c1)c1cn2ccccc2n1`?
LmPK inh: 2%; Giardia FBPA inh: 4%; Tb PYK inh: 0%; AMA1 RON2 block: -2%

How did Cc1cn([C@@H]2C[C@H](N=[N+]=N)[C@H](CO)O2)c(=O)[nH]c1=O do in these assays?
Giardia FBPA inh: -2%[21.7 µM]

How did Cc1cc2c(cc1NS(=O)(=O)c1ccc(F)cc1)n(C)c(=O)c(=O)n2C do in these assays?
Tb PYK inh: -4%

How did CSc1cc(-c2ccc(Cl)cc2)c(C(=O)NN)s1 do in these assays?
LmPK inh: 2%; Giardia FBPA inh: -4%; Tb PYK inh: -9%; NS1 function inh: inconclusive; AMA1 RON2 block: 45%; Flu NS1 inh: -20

How did CCCCC/C=C\CC1OC1C/C=C\C/C=C\CCCC(=O)O (stereo unspecified) do in these assays?
Giardia FBPA inh: 5%

What do the screens show for `NCC[C@H](O)C(=O)N[C@@H]1C[C@H](N)[C@@H](O[C@H]2O[C@H](CN)CC[C@H]2N)[C@H](O)[C@H]1O[C@H]1O[C@H](CO)[C@@H](O)[C@H](N)[C@H]1O`?
Tb PYK inh: 4%

What do the screens show for `COc1ccc(C2C(C(=O)c3sc(C)nc3C)=C(O)C(=O)N2CCCn2ccnc2)cc1OC` (stereo unspecified)?
LmPK inh: 0%; Giardia FBPA inh: -20%; Tb PYK inh: -17%; NS1 function inh: 1.8µM*; AMA1 RON2 block: 5%; Flu NS1 inh: -6

What do the screens show for `Cc1ccc2c(C)nc(/N=C(\N)NC(=O)N3c4ccccc4Sc4ccccc43)nc2c1`?
LmPK inh: 7%; Giardia FBPA inh: -2%; Tb PYK inh: -2%; NS1 function inh: inconclusive; AMA1 RON2 block: -12%; Flu NS1 inh: 2

Results for O=[N+]([O-])c1ccc(N/N=C/c2cn(-c3ccccc3)nc2-c2ccccc2)cc1 ?
LmPK inh: -2%; Giardia FBPA inh: -3%; Tb PYK inh: 4%; NS1 function inh: inconclusive; AMA1 RON2 block: -2%; Flu NS1 inh: 1

Results for C=C1/C(=C\C=C2/CCC[C@@]3(C)[C@@H]([C@H](C)OCCC(C)(C)O)CC[C@@H]23)C[C@@H](O)C[C@@H]1O ?
Tb PYK inh: 3%

Results for O=C(Nc1ccc2c(c1)CCC2)c1cc(S(=O)(=O)Nc2ccc(F)cc2)c(Cl)cc1Cl ?
LmPK inh: 2%; Giardia FBPA inh: -4%; Tb PYK inh: 0%; NS1 function inh: 14µM*; AMA1 RON2 block: -1%; Flu NS1 inh: 27; PR8 titer: 8
